Screens from PubChem BioAssay.
Most compounds without a hit are left out; they make up all but 12% or so of the library.
BAZ2B inh: inhibitors of human BAZ2B bromodomain. Q9UIF8. 360,000 tested, 4.4% active. AID 504333. AlphaScreen BAZ2B-H3K14Ac peptide displacement. Potency, µM (series often up to 114 µM), without a hit: at the top dose activity change, negative = inhibition, hits mostly inhibitors; further: on the % scale 0 is the no-effect control and ±100 the full control effect; nearly all actives have a fitted effect of over 60% in size
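AlphaScreen luminescence quantifies BAZ2B engagement of H3K14Ac peptide; the protein and biotinylated peptide are both at 50 nM final, buffer PBS pH 7.4 with 0.01% Tween-20, all steps at room temperature.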
G9a block: blocks human histone lysine methyltransferase G9a. Q96KQ7. G9a H3K9 monomethylation, AlphaScreen, 2 h. Potency, µM (top dose mostly 102 µM), without a hit: top-dose activity, negative = inhibition, usual class: inhibitors. 350,000 tested, 8.8% active. AID 504332; further: on the % scale 0 is the no-effect control and ±100 the full control effect; nearly all actives have a fitted effect of over 75% in size
Target sequence (Q96KQ7 913-1193 limits assumed): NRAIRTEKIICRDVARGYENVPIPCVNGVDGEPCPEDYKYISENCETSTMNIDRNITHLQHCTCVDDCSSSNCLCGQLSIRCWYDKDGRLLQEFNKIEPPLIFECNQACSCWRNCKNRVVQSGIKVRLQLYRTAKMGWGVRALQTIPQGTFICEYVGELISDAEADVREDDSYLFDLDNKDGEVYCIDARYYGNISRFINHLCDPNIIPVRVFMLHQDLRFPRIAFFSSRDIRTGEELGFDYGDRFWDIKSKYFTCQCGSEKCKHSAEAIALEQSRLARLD
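G9a (20 nM) preincubated 15 min RT with compounds, then 500 nM biotinylated H3K9 peptide and 20 uM SAM added; 2 h RT reaction. Monomethyl-H3K9 product detected by AlphaScreen with anti-H3K9me1 antibody, streptavidin donor and anti-rabbit IgG acceptor beads.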
JMJD2A Tudor: inhibitors of human JMJD2A Tudor domain; 390,000 tested, 4.4% active; Potency, µM (series often up to 114 µM), inactives show at the top dose activity change, negative = inhibition, actives largely listed as inhibitors; AlphaScreen JMJD2A-Tudor / H3K4me3 peptide binding; AID 504339; O75164; further: on the % scale 0 is the no-effect control and ±100 the full control effect; nearly all actives have a fitted effect of over 50% in size
Sfp inh: inhibitors of Bacillus subtilis Sfp phosphopantetheinyl transferase; Potency, µM, inactives show largest response in the series, negative = inhibition, actives largely listed as inhibitors; 310,000 tested, 3.5% active; Q9F4F7; AID 1490; Biochemical Sfp PPTase activity, qHTS;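 further: the enzyme is Sfp with the accession as filed and its product quenches rhodamine fluorescence; 0% = enzyme reaction without inhibitor and -100% = no enzyme wells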
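Sfp 15 nM + cpd, 15 min RT; start w/ rhodamine-CoA 5 uM, BHQ-2-YbbR 12.5 uM (final); 50 mM Hepes pH 7.6, 10 mM MgCl2, 0.01% NP-40, 0.01% BSA; read 525/598 nm at 0 and 30 min.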
HP1b chromo inh: HP1-beta chromodomain-methylated histone interaction inhibition; 390,000 tested, 0.56% active; AlphaScreen HP1-beta / biotin-H3K9me3 peptide binding; Potency, µM (doses to about 114 µM), without a hit: at the highest dose activity change, negative = inhibition, hits mostly inhibitors; P83916; further: nearly all actives have a fitted effect of over 70% in size
Target sequence (P83916 whole entry, looked up): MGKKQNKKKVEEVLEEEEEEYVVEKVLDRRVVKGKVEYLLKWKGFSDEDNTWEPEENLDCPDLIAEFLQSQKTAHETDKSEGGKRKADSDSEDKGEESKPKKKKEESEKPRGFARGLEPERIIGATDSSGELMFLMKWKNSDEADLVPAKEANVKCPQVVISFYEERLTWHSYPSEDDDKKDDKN
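HP1-beta protein (50 nM final) preincubated 30 min at room temperature with biotinylated H3(1-18)K9me3 peptide (50 nM) in PBS pH 7.4, 0.01% Tween-20, then compound added for 30 min. AlphaScreen streptavidin donor/nickel chelate acceptor beads (10 ug/mL final), 30 min dark, luminescence read.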
L3MBTL1 block: L3MBTL1 (human) inhibition | Potency, µM (top dose mostly 57.1 µM), for the others: top-dose activity, negative = inhibition, hits mostly inhibitors | 230,000 tested, 0.66% active | AlphaScreen L3MBTL1–H3K9me1 peptide binding; further: on the % scale 0 is the no-effect control and ±100 the full control effect; nearly all actives have a fitted effect of over 60% in size
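AlphaScreen assay: L3MBTL1 (50 nM final) was preincubated 30 min at room temperature with biotinylated H3(1-15)K9me1 peptide (75 nM final), then 30 min with library compounds; streptavidin donor and nickel chelate acceptor beads (10 ug/mL final) added, 30 min dark.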
* = called active by the depositor; ? = inconclusive; / = not tested or not shown; ! = not active in a repeat; [ ] = remark or other dose. The call rests on the fitted dose curve; in most records, active means well fitted curve in the direction sought with a large enough effect; inconclusive means small, poorly fitted or top-dose-only effect, or another doubt; inactive means no such curve, though single readings can be large; an effect the other way counts as inactive or inconclusive. Potency means the concentration at half of the fitted maximal effect.

SMILES	BAZ2B inh	G9a block	JMJD2A Tudor	Sfp inh	HP1b chromo inh	L3MBTL1 block
COc1ccccc1OCc1nc2ccccc2n1Cc1ccccc1	16%	2%[59 µM]	-2%	/	28%	/
Cc1ccccc1-c1ccc(C(=O)Nc2cccc(F)c2)o1	?	10µM*	-1%	-26%	-1%	-9%
CCn1c(=O)c2sccc2n2c(CCC(=O)Nc3cc(C)cc(C)c3)nnc12	3%	6%[59 µM]	-9%	/	44%	/
COC(=O)C(O)C1C(C)(C)C(OC(C)=O)C2CC3=C4CC(=O)OC(c5ccoc5)[C@]4(C)CCC3[C@@]1(C)C2=O (some centres undefined)	/	-7%[2.33 µM]	/	5%	/	/
Cc1cc(Nc2ccc(F)c(Cl)c2)n2nc(C)nc2n1	5%	?	3%	9%	23%	9%
CN(CC(=O)Nc1ccc(N2CCOCC2)cc1)C(=O)CCNC(=O)c1ccccc1Cl	-1%	45µM*	-3%	/	10%	3%
O=[N+]([O-])c1ccccc1NCc1c(O)ccc2ccccc12	35µM*	?	45µM*	?	?	/
C#CCOCCOCCOCCNc1nc(N2CCN(C(=O)CCCCCCCCCCNC(=O)[C@@H](CCSC)n3cc(CCO)nn3)CC2)nc(N2CCN(C(=O)CCCCCCCCCCNC(=O)[C@H](CCCN=C(N)N)n3cc(C[C@@H](C)CC)nn3)CC2)n1	50µM*	-15%[2.33 µM]	45µM*	/	-32%	-8%
COc1ccc(CN2C(=O)/C(=C/c3ccncc3)SC2=S)cc1	8.9µM*	28µM*	50µM*	?	?	?
COc1ccc(-c2cc(OC(=O)c3cccc(Cl)c3)c3c(C)oc(C)c3c(=O)c2)cc1OC	50µM*	?	?	/	-17%	/
CCc1cccc(NC(=O)CCS(=O)(=O)c2cc(Br)cc3c2N(C(C)=O)CC3)c1	2%	5%[59 µM]	-6%	/	38%	/
COc1ccc(N2CCN(c3ccc(N4C(=O)COCC4=O)cc3[N+](=O)[O-])CC2)cc1	?	50µM*	-32%	12%	-14%	-5%
Cc1ccc(OCC(=O)NCCNC(=O)c2ccncc2)cc1	9%	13%	-10%	8%	0%	/
Cn1c(Cn2nnc3ccccc32)nnc1SCC(N)=O	20%	?	-21%	-1%	25%	/
Cc1nnc(N2CCCC(C(=O)NCc3ccc(OC(C)C)cc3)C2)c2nn(-c3ccccc3)c(C)c12 (centres undefined)	-8%	/	-18%	89µM*	57%	/
CCOCCCn1c(=S)[nH]c2cc(C(=O)N3CCC(C(N)=O)(N4CCCCC4)CC3)ccc2c1=O	2%	?	22µM*	-10%	47%	/
Cc1nnc(SCC(=O)Nc2ccc(Br)cn2)[nH]c1=O	5%	50µM*	-19%	-15%	56%	3%
CCc1ccc(S(=O)(=O)N2CCCC(N3CCN(c4ccc(OC)cc4)CC3)C2)cc1 (centres undefined)	14µM*	40µM*	40µM*	13%	?	/
COC(=O)N1CCC[C@@]2(CCN(C(=O)Nc3cccc(C#N)c3)C2)C1	/	22%[12.7 µM]	/	10%	/	/
COc1cccc(C2=Nn3c(nnc3-c3ccccc3OC)SC2)c1	/	/	79µM*	?	/	/
CC1(c2ccc(Cl)cc2)NC(=S)N2C1NC(=S)N2c1ccccc1 (centres undefined)	50µM*	-113%[59 µM]	-30%	-10%	27%	/
Cn1c(NCc2ccccc2F)nc2ccccc21	1%	-5%[59 µM]	-7%	/	24%	/
CCN(CC)c1ccc(NC(=O)C2CC3CCC2C3)cc1 (centres undefined)	-68%	6.3µM*	79µM*	-18%	?	?
CCC(C(=O)NC1CCCCC1)n1c(SCc2cccc(C)c2)nc2ccncc21 (centres undefined)	0%	50µM*!	-31%	1%	10%	6%
Cn1c2ccccc2c(=O)c2cc(C#CC3(O)CCCCC3)ccc21	6%	/	-5%	5%	51%	6%
SMILES	BAZ2B inh	G9a block	JMJD2A Tudor	Sfp inh	HP1b chromo inh	L3MBTL1 block
c1coc(Cn2c(SCc3nc4ccccc4[nH]3)nnc2-c2cccs2)c1	-5%	50µM*	-33%	14%	21%	-6%
COc1ccc(N2CCN(C(=O)c3nc(SC)ncc3Cl)CC2)cc1	-30%	10µM*	-18%	/	27%	/
CCOc1cccc(CC(=O)N2CCc3c([nH]c4ccccc34)C2c2ccccc2)c1OCC (centres undefined)	?	-41%[59 µM]	?	/	-9%[57 µM]	/
COc1ccc(NC(=O)c2oc3ccccc3c2NC(=O)Cc2cccs2)c(OC)c1	-6%	45%[59 µM]	-14%	/	68%	/
COc1ccc(-c2nc3c4cnn(-c5ccccc5F)c4ncn3n2)cc1	-3%	-5%[59 µM]	-8%	/	28%	/
CN1C(=O)/C(=C2\SC(N3CCCCCC3)=NC2=O)c2ccccc21	?	40µM*	40µM*	-12%	?	/
COCCCN1C(=O)C2C(C(=O)Nc3cc(C)cc(C)c3)C3C=CC2(O3)C1C(=O)NC1CCCCC1 (centres undefined)	-3%	89µM*	-25%	40µM*	-1%	/
CC(=O)Nc1ccccc1-c1nc2ccccc2n(CC(=O)c2ccc(Br)cc2)c1=O	-25%	-11%[59 µM]	-2%	/	24%	/
O=C(Cc1nn[nH]n1)c1ccccc1O	-8%	-4%[59 µM]	45µM*	-24%	-9%	12%
COc1ccc(OC)c(C2CC(=O)NC(SC)=C2C#N)c1 (centres undefined)	6%	?	-14%	0%	38%	2%
Cc1c(Cl)cccc1NC(=O)CSc1sc2c(O)cc(=O)[nH]c2c1C#N	-13%	?	-5%	?	8%	/
Cc1ccc(CNC(=O)Cn2c(=O)n(-c3ccc(Cl)cc3)c(=O)c3c(C)c(C)sc32)cc1	-1%	8%[59 µM]	-3%	/	25%	/
O=C1CCSc2ccc(S(=O)(=O)Nc3ccc(Cl)c(C(F)(F)F)c3)cc2N1	7%[57.1 µM]	-7%[59 µM]	-2%	/	29%	/
Cc1cc(C)cc(C(=O)N/N=C/c2ccoc2)c1	-1%	45%	-13%	27%	21%	/
O=[N+]([O-])c1ccc(Cl)c(/C=N/n2c(-c3cccnc3)n[nH]c2=S)c1	-19%	5.6µM*	/	8%	/	4%
Cc1ccc(CNC(=O)Cn2ccn(-c3cc(C)cc(C)c3)c(=O)c2=O)cc1	-3%	?	-17%	/	18%	/
O=c1/c(=C/c2ccccn2)sc2nc3ccccc3n12	2%	50µM*	?	-4%	26%	5%
CC(=O)N1CCc2c(sc(NC(=O)CCS(=O)(=O)c3ccccc3)c2C(N)=O)C1	-10%	11%	-13%	4%	25%	/
CN(C)c1ccc(NC(=O)/C=C/c2ccccc2Cl)cc1	-7%	1.1µM*	-28%	1%	-20%	-14%
